The whole screen tested about 5,500 compounds, of which about 2,000 (36%) were called active. Inconclusive results (about 18%) are left out. No stated cut-off is given here; in the data, active means normalized growth mostly below about 0.91 (no sharp cut-off); inconclusive means no clear call, values can overlap the other calls; inactive means mostly above about 0.92. The list shows a part of the results.
Experiment: chemical genetic growth profiling, strain panel (AID 1159580);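 further: tested at 20 µM; growth read once vehicle control cultures reached saturation at 30 °C; 1 = growth at the plate median or of vehicle wells; lower values mean less growth of the strain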
Details: growth OD

Measured: normalized growth

COc1ccc(C(Cl)=C(c2ccc(OC)cc2)c2ccc(OC)cc2)cc1
inactive: S. cerevisiae deletion strains, locus YKL009W, strain mrt4, hits give low values 1.02 | S. cerevisiae deletion strains, locus YKL068W, hits give low values 1.02 | S. cerevisiae deletion strains, locus YKL085W, strain MDH1 (second series), hits give low values 0.98 | S. cerevisiae deletion strains, locus YKL085W, strain MDH1, hits give low values 0.98 | S. cerevisiae deletion strains, locus YKL160W, strain elf1, hits give low values 0.993 | S. cerevisiae deletion strains, locus YKL190W, strain CNB1, hits give low values 1.01 | S. cerevisiae deletion strains, locus YKR001C, strain vps1, hits give low values 1.01 | S. cerevisiae deletion strains, locus YKR026C, strain gcn3, hits give low values 1.01 | S. cerevisiae deletion strains, locus YKR091W, strain srl3, hits give low values 1.04 | S. cerevisiae deletion strains, locus YLL001W, strain dnm1, hits give low values 1.01 | S. cerevisiae deletion strains, locus YLL026W, hits give low values 1 | S. cerevisiae deletion strains, locus YLL041C, strain sdh2, hits give low values 1.02 | S. cerevisiae deletion strains, locus YLR027C, strain aat2, hits give low values 1.04 | S. cerevisiae deletion strains, locus YLR039C, strain RIC1, hits give low values 1.01 | S. cerevisiae deletion strains, locus YLR058C, strain SHM2, hits give low values 1.02 | S. cerevisiae deletion strains, locus YLR102C, strain apc9, hits give low values 1.02 | S. cerevisiae deletion strains, locus YLR113W, strain HOG1, hits give low values 0.97 | S. cerevisiae deletion strains, locus YLR221C, strain rsa3, hits give low values 0.995 | S. cerevisiae deletion strains, locus YLR258W, strain gsy2, hits give low values 1.02 | S. cerevisiae deletion strains, locus YLR262C, strain YPT6 (second series), hits give low values 1.07 | S. cerevisiae deletion strains, locus YLR262C, strain YPT6, hits give low values 1.02 | S. cerevisiae deletion strains, locus YLR268W, strain sec22, hits give low values 1.01 | S. cerevisiae deletion strains, locus YLR320W, strain mms22, hits give low values 1.01 | S. cerevisiae deletion strains, locus YLR330W, strain CHS5, hits give low values 1.01 | S. cerevisiae deletion strains, locus YLR342W, strain FKS1 (second series), hits give low values 0.988 | S. cerevisiae deletion strains, locus YLR342W, strain FKS1, hits give low values 1.01 | S. cerevisiae deletion strains, locus YLR357W, strain rsc2, hits give low values 1.04 | S. cerevisiae deletion strains, locus YLR370C, strain arc18, hits give low values 0.972 | S. cerevisiae deletion strains, locus YLR371W, strain rom2, hits give low values 1.03 | S. cerevisiae deletion strains, locus YLR384C, strain iki3, hits give low values 1.01 | S. cerevisiae deletion strains, locus YLR418C, strain cdc73, hits give low values 1.06 | S. cerevisiae deletion strains, locus YML016C, strain PPZ1, hits give low values 1.02 | S. cerevisiae deletion strains, locus YML032C, strain rad52, hits give low values 1 | S. cerevisiae deletion strains, locus YML120C, strain ndi1, hits give low values 0.982 | S. cerevisiae deletion strains, locus YML124C, strain tub3, hits give low values 1.03 | S. cerevisiae deletion strains, locus YMR058W, strain fet3, hits give low values 1.05 | S. cerevisiae deletion strains, locus YMR078C, strain ctf18, hits give low values 1.03 | S. cerevisiae deletion strains, locus YMR125W, strain sto1, hits give low values 1.01 | S. cerevisiae deletion strains, locus YMR129W, hits give low values 0.998 | S. cerevisiae deletion strains, locus YMR205C, strain PFK2, hits give low values 1.03 | S. cerevisiae deletion strains, locus YMR223W, strain ubp8, hits give low values 1.02 | S. cerevisiae deletion strains, locus YMR231W, strain pep5, hits give low values 1.02 | S. cerevisiae deletion strains, locus YMR263W, strain SAP30, hits give low values 1.04 | S. cerevisiae deletion strains, locus YMR307W, strain GAS1, hits give low values 1 | S. cerevisiae deletion strains, locus YNL067W, strain RPL9B, hits give low values 1.03 | S. cerevisiae deletion strains, locus YNL071W, strain lat1, hits give low values 1.03 | S. cerevisiae deletion strains, locus YNL128W, strain TEP1, hits give low values 1.03 | S. cerevisiae deletion strains, locus YNL183C, strain NPR1, hits give low values 0.905 | S. cerevisiae deletion strains, locus YNL209W, strain ssb2, hits give low values 1 | S. cerevisiae deletion strains, locus YNL233W, strain BNI4, hits give low values 1.02 | S. cerevisiae deletion strains, locus YNL248C, strain rpa49, hits give low values 0.962 | S. cerevisiae deletion strains, locus YNL250W, strain rad50, hits give low values 1.05 | S. cerevisiae deletion strains, locus YNL271C, strain bni1, hits give low values 1.01 | S. cerevisiae deletion strains, locus YNL298W, strain CLA4, hits give low values 1.01 | S. cerevisiae deletion strains, locus YNL307C, strain MCK1, hits give low values 1.02 | S. cerevisiae deletion strains, locus YNL322C, strain KRE1 (second series), hits give low values 1.03 | S. cerevisiae deletion strains, locus YNR049C, strain mso1, hits give low values 0.977 | S. cerevisiae deletion strains, locus YNR052C, strain pop2, hits give low values 1.02 | S. cerevisiae deletion strains, locus YOL006C, strain TOP1, hits give low values 1.12 | S. cerevisiae deletion strains, locus YOL012C, strain htz1 1.9 | S. cerevisiae deletion strains, locus YOL147C, strain pex11, hits give low values 1.02 | S. cerevisiae deletion strains, locus YOR001W, strain rrp6, hits give low values 1.04 | S. cerevisiae deletion strains, locus YOR061W, strain CKA2, hits give low values 1.01 | S. cerevisiae deletion strains, locus YOR069W, strain VPS5, hits give low values 1.02 | S. cerevisiae deletion strains, locus YOR070C, strain gyp1, hits give low values 1.02 | S. cerevisiae deletion strains, locus YOR080W, strain dia2, hits give low values 0.995 | S. cerevisiae deletion strains, locus YOR083W, strain WHI5, hits give low values 1.02 | S. cerevisiae deletion strains, locus YOR106W, strain vam3, hits give low values 1.07 | S. cerevisiae deletion strains, locus YOR136W, strain idh2, hits give low values 1.01 | S. cerevisiae deletion strains, locus YOR144C, strain elg1, hits give low values 1.01 | S. cerevisiae deletion strains, locus YOR184W, strain ser1, hits give low values 1 | S. cerevisiae deletion strains, locus YOR231W, strain MKK1, hits give low values 0.981 | S. cerevisiae deletion strains, locus YOR265W, strain rbl2, hits give low values 0.996 | S. cerevisiae deletion strains, locus YOR270C, strain vph1, hits give low values 1.09 | S. cerevisiae deletion strains, locus YOR290C, strain snf2, hits give low values 1 | S. cerevisiae deletion strains, locus YOR316C, strain cot1, hits give low values 1.02 | S. cerevisiae deletion strains, locus YPL051W, strain arl3, hits give low values 0.99 | S. cerevisiae deletion strains, locus YPL055C, strain LGE1, hits give low values 1.01 | S. cerevisiae deletion strains, locus YPL078C, strain atp4, hits give low values 1.04 | S. cerevisiae deletion strains, locus YPL106C, strain sse1, hits give low values 1.01 | S. cerevisiae deletion strains, locus YPL240C, strain hsp82, hits give low values 0.989 | S. cerevisiae deletion strains, locus YPL241C, strain CIN2, hits give low values 1.01 | S. cerevisiae deletion strains, locus YPL256C, strain CLN2, hits give low values 0.964 | S. cerevisiae deletion strains, locus YPR119W, strain clb2, hits give low values 1.02 | S. cerevisiae deletion strains, locus YPR141C, strain kar3, hits give low values 1.02 | S. cerevisiae deletion strains, locus YPR163C, strain tif3, hits give low values 1.03 | S. cerevisiae deletion strains, locus YPR167C, strain met16, hits give low values 1.02 | S. cerevisiae deletion strains, strain wtn01, hits give low values 1.02 | S. cerevisiae strains, strain wild type, hits give low values 1.02

Source: PubChem BioAssay AID1159580 (chemical genetic matrix, 2015)
